Source: PubChem BioAssay (The Scripps Research Institute Molecular Screening Center)
Rows were chosen to be rich in hits. Some 2.8% of all compounds tested hit in one or more screens of this group.
bovine MsrA act = activates bovine MsrA enzyme. 0.3% of 360,000 active. activation, % at 10.6 µM. purified bovine MsrA, absorbance read-out. AID 602163; in the data active = activation above about 7.5%;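 note: 0% = vehicle and 100% = reference activator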
proKLK7 act = proKLK7 (human) activation, primary screen; activation, % at 7 µM; 0.9% of 370,000 active; AID 652039; purified proKLK7, EDANS-DABCYL substrate fluorescence; 100% is mature enzyme control, 0% vehicle;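 active = activation above the mean of all tested compounds plus 3 SD, computed per campaign excluding outliers beyond control limits, cut at about 13% in these data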
Target sequence (P49862 whole entry, looked up): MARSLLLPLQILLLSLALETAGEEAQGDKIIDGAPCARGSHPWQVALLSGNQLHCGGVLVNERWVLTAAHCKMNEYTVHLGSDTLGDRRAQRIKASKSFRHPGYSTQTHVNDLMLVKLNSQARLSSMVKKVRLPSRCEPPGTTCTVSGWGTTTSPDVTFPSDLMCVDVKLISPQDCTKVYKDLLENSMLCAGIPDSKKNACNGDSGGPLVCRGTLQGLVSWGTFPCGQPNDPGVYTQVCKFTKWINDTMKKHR
SMARCA2 act = increases SMARCA2 function in MMTV reporter cells; 1% of 370,000 active; activation, % at 9.1 µM; AID 652017; MG213 cells, MMTV-luciferase reporter, dexamethasone, overnight; in the data active = activation above about 7.8%;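 note: 0% = vehicle wells and 100% = reference activator wells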
MsrA inh = inhibits bovine methionine sulfoxide reductase A. purified bovine MsrA, absorbance read-out. inhibition, % at 15.5 µM. 0.75% of 360,000 active. AID 651718; in the data active = inhibition above about 4.5%;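 note: 0% = vehicle wells with enzyme and 100% = reference inhibitor wells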
proKLK7 act conf = confirmation of human kallikrein-7 zymogen activators | shares compounds with proKLK7 act | purified proKLK7, EDANS-DABCYL substrate fluorescence; scaled: vehicle 0, mature enzyme 100 | activation, % at 7 µM | 68% of 3,200 active | AID 686949;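 active = activation, as change over the incubation, above the mean of all tested compounds plus 3 SD, cut at about 13% in these data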
EDANS interfere = fluorescence interference counter-screen for KLK7 activators | shares compounds with proKLK7 act | EDANS-DABCYL substrate fluorescence interference, no enzyme, 4 h; solvent 0%, active enzyme control 100% | activation, % at 7 µM | 80% of 3,200 active | AID 686952;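 active = activation above the all-compound mean plus 3 SD, ignoring values outside control-based bounds, cut at about 4.8% in these data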;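 note: value is the 4 h activation minus the activation read at time zero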
* hit, by the source's call; . = no result shown.

SMILES	bovine MsrA act	proKLK7 act	SMARCA2 act	MsrA inh	proKLK7 act conf	EDANS interfere
O=C(COC(=O)c1cc(Br)ccc1O)NNC(=O)c1cccs1	-5.6	25.1*	1.4	0.0	20.7*	23.6*
CCc1cc2c(=O)c(-c3nc4ccccc4n3C)c(C)oc2cc1OC(C)=O	-3.0	38.1*	0.1	-0.6	69.2*	65.9*
CCCCCCN1CCS(=O)(=O)N(Cc2ccc(OC)cc2)C(C(=O)OC)C1 (stereo not given)	.	-0.5	-2.1	.	.	.
N=c1c(C(=O)NCc2ccc(F)cc2)cc2c(=O)n3ccccc3nc2n1CCCN1CCOCC1	0.9	5.0	0.6	1.2	.	.
O=C(CC1Sc2ccccc2NC1=O)OCc1cc(=O)oc2cc(O)ccc12 (stereo not given)	-8.3	188.4*	-2.8	1.8	271.6*	279.0*
COc1cc2cc(C(=O)N3CCN(Cc4ccc5c(c4)OCO5)CC3)c(=O)oc2cc1OC	1.1	61.2*	-4.0	2.5	68.4*	73.0*
COc1cc(Cn2c3ccc(NC(=O)CCc4cccnc4)cc3c(=O)n2C)ccc1F	-1.9	16.4*	-2.9	2.9	7.2	7.6*
CCN(CC)C(=O)c1ccc2c(c1)nnn2C	-2.4	16.1*	-0.1	0.9	0.1	0.4
NC(=O)N/N=C/c1ccccc1OC(=O)c1cc2ccccc2oc1=O	-2.7	78.7*	3.9	3.1	259.4*	259.3*
O=C(CSc1nc2ccccc2s1)N1c2ccccc2Sc2ccc(Cl)cc21	-12.6	-1.0	-1.8	1.0	.	.
COc1cccc(/C=N/Nc2snc(SC)c2C#N)c1	-10.1	-0.3	0.0	1.5	.	.
C[C@@H]1ON(C)[C@H]2C[C@H]3c4[nH]c5ccccc5c4CCN3C(=O)[C@@H]12	-1.4	14.7*	0.8	-0.3	2.6	2.3
CC(C)(C)N1Cc2nnn(CC3CCCCC3)c2-c2cc(F)ccc2S1(=O)=O	.	0.0	-5.2	.	.	.
Nc1nc2nc(-c3cccs3)cc(C(F)(F)F)n2n1	-3.7	81.8*	-0.1	2.2	74.7*	78.4*
CCOC(=O)CC(=O)CSc1nc2c(cc1C#N)CCCCCC2	-0.1	13.3*	-1.6	-0.3	60.0*	58.1*
O=C(ON=C1CCN(S(=O)(=O)c2ccccc2)CC1)c1ccc(F)cc1	1.7	0.0	-3.2	1.4	.	.
O=C(O)c1ccc(N=NN2CCCCC2)cc1	-10.4	0.3	2.5	2.9	.	.
CNC(=S)NNC(=O)c1sc(-c2cc(C)on2)nc1C	-3.8	21.0*	-2.8	1.1	33.5*	37.3*
CCc1cccc(C)c1NC(=O)C1CC(=O)N(C2CCCC2)C1 (stereo not given)	-6.6	0.3	-0.1	-1.1	.	.
O=[N+]([O-])c1ccc(Cl)cc1Sc1nc2ccccc2o1	6.2	-0.8	-1.1	-0.1	.	.
CN1C(=O)[C@@]2(O[C@H]3C=CC=CN3C3=C2C(=O)CCC3)c2cc([N+](=O)[O-])ccc21	.	0.1	-1.0	2.1	.	.
CN(C)C(=O)COC(=O)c1cc(Cl)cc(Cl)c1N	2.6	25.3*	-7.3	3.0	24.3*	30.9*
Cc1c(C)c2c(OCC(=O)NCC(C)C)cc3c(c2oc1=O)CCC(C)(C)O3	-1.7	-8.4	-0.4	0.7	.	.
O=C(COC(=O)c1cc(Cl)ccc1O)NCC1CCCO1 (stereo not given)	-3.0	46.4*	-0.7	1.5	80.4*	82.8*
CCN(CC)c1ccc2c(C)cc(=O)oc2c1	-11.1	26.8*	6.1	2.2	16.7*	25.6*
CCC(NC(=O)COc1cc2c(c3oc(=O)c(C)c(C)c13)CCC(C)(C)O2)C(=O)O (stereo not given)	-3.8	37.6*	-1.3	2.4	72.7*	73.6*
Cc1c(Br)c(=O)oc2c(Br)c(O)ccc12	-2.2	25.6*	2.5	-0.8	15.4*	24.9*
Cc1ccsc1CN(C)CC(=O)N(C)CC(=O)Nc1c(Cl)cccc1Cl	-5.0	-0.3	-1.6	2.0	.	.
COc1cc(C2C3=C(CCCC3=O)Nc3[nH]n(-c4ccccc4)c(=O)c32)cc(OC)c1OC (stereo not given)	-3.3	-0.1	0.5	1.6	.	.
OC(c1ccccc1)(c1ccccc1)C1CCN(CCCOc2cccc(F)c2)CC1	.	0.2	-5.2	1.3	.	.
